# Measured values from PubChem BioAssay (NCI).
# Several values for one entry are separate records, joined by “and”; a condition that tells them apart may be missing. Identical values can stand only once. About 79,000 compounds went through this panel and 15% of them were active in at least one assay; those are over-represented in the sample as a whole. The source holds several records for some structures; these can differ, active in one and inactive in another. Activity calls are given as the source filed them. No stated cut-off is given here; in the data, active means growth inhibition above about 70%; inactive means the rest.
# Tests used:
# [1] = NCI Yeast Anticancer Drug Screen. Data for the mec2-1 strain (AID 157); conditions: S. cerevisiae mec2-1 strain, stronger effect = higher value
# Summary of the method: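 Compounds were applied to mec2-1 yeast cells. Their growth was then compared with that of vehicle-treated cultures to give growth inhibition.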
# [2] = NCI Yeast Anticancer Drug Screen. Data for the sgs1 mgt1 strain (AID 161);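 further: 0% = growth of cultures given vehicle only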; conditions: S. cerevisiae sgs1 mgt1 strain, stronger effect = higher value
# Summary of the method: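 Percent growth inhibition was derived by comparing compound-exposed mutant yeast with vehicle-exposed cultures. The strain carries alterations in DNA damage repair.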
# [3] = NCI Yeast Anticancer Drug Screen. Data for the cln2 rad14 strain (AID 165);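 further: 0% = growth equal to vehicle treated cultures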; conditions: S. cerevisiae cln2 rad14 strain, stronger effect = higher value
# Summary of the method: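 Strain: cln2 rad14 yeast, altered in cell cycle control and DNA damage repair. Read-out: growth inhibition vs vehicle.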
# [4] = NCI Yeast Anticancer Drug Screen. Data for the bub3 strain (AID 167); conditions: S. cerevisiae bub3 mutant strain, stronger effect = higher value
# Summary of the method: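 Inhibition values come from growth of compound-treated mutant yeast normalised to vehicle-treated controls.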
# [5] = NCI Yeast Anticancer Drug Screen. Data for the mlh1 rad18 strain (AID 175); conditions: S. cerevisiae mlh1 rad18 strain growth inhibition, stronger effect = higher value
# Summary of the method: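 A repair-deficient yeast strain is exposed to test compound, and growth is scored relative to vehicle-treated controls.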
# [6] = NCI Yeast Anticancer Drug Screen. Data for the rad50 strain (AID 155);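 further: 0% = growth of vehicle-only cultures of the same strain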; conditions: S. cerevisiae rad50 strain growth inhibition, stronger effect = higher value
# Summary of the method: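 A DNA repair-deficient yeast mutant serves as the test organism; compound-induced growth inhibition is calculated against vehicle-treated cells.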
# [7] = at 5.0 µM (retest, dose inferred, filed as 0.5)
# [8] = at 50.0 µM (retest, dose inferred, filed as 5.0)
SMILES,"growth inhibition [1, 7]","growth inhibition [1, 8]",growth inhibition ([1]; at 50.0 µM),"growth inhibition [2, 7]","growth inhibition [2, 8]",growth inhibition ([2]; at 50.0 µM),"growth inhibition [3, 7]","growth inhibition [3, 8]",growth inhibition ([3]; at 50.0 µM),"growth inhibition [4, 7]","growth inhibition [4, 8]",growth inhibition ([4]; at 50.0 µM),"growth inhibition [5, 7]","growth inhibition [5, 8]",growth inhibition ([5]; at 50.0 µM),"growth inhibition [6, 7]","growth inhibition [6, 8]",growth inhibition ([6]; at 50.0 µM)
O=C(Nc1cc(-c2ccccc2)[nH]n1)c1ccccc1F,35% (inactive),69% (inactive),86% (active),39% (inactive),83% (active),92.8% (active),30% (inactive),54% (inactive),66.5% (inactive),42% (inactive),55% (inactive),89.3% (active),43% (inactive),86% (active),89.6% (active),–,–,–
CC(=O)Nc1nc([N+](=O)[O-])c(C(C)C)s1,-2% (inactive),4% (inactive),10.6% (inactive),3% (inactive),4% (inactive),-1.85% (inactive),-6% (inactive),-4% (inactive),1.55% (inactive),-3% (inactive),9% (inactive),-7.8% (inactive),5% (inactive),15% (inactive),18.2% (inactive),–,–,–
CCN(CC)C(=S)Sc1nc2ccccc2s1,-2% (inactive),87% (active),-12.1% (inactive),0% (inactive),95% (active),16.7% (inactive),-7% (inactive),13% (inactive),-54.5% (inactive),24% (inactive),91% (active),68.1% (inactive),5% (inactive),63% (inactive),18.4% (inactive),–,–,–
CCn1c2ccccc2c2ccc(N=Cc3ccc(N(C)C)cc3)cc21,–,–,–,2% (inactive),40% (inactive),61% (inactive),0% (inactive),45% (inactive),27.4% (inactive),-3% (inactive),25% (inactive),70.7% (active),5% (inactive),37% (inactive),47.5% (inactive),1% (inactive),78% (active),61.6% (inactive)
CCOC(=O)C(C(=O)c1ccccc1)C(=O)c1ccccc1,29% (inactive),93% (active),-14.4% (inactive) and 91.2% (active),37% (inactive),82% (active),-4.65% (inactive) and 92% (active),34% (inactive),56% (inactive),-21.1% (inactive) and 90.6% (active),35% (inactive),92% (active),-0.95% (inactive) and 90.5% (active),35% (inactive),97% (active),-22% (inactive) and 90.8% (active),–,–,–
COC1OC(C(O)CO)C(O)C(O)C1O (stereo not drawn),–,–,13.7% (inactive) [middle of 4 runs],–,–,12.2% (inactive) [middle of 4 runs],–,–,–,–,–,–,–,–,25.1% (inactive) [middle of 4 runs],–,–,–
